# From article PMC5540273 (PLoS ONE, 2017)
# Tests used:
# Conditions in all cases: concentration: 1 μM, replicates: in singlicate; n = 1
# [1] = system: TYK2(JH2domain-pseudokinase)
# TYRO3 = system: TYRO3
# ULK1 = system: ULK1
# ULK2 = system: ULK2
# ULK3 = system: ULK3
# VEGFR2 = system: T1, VEGFR2
# T1 construct: gene KDR
# VPS34 = system: T2, VPS34
# T2 construct: gene PIK3C3
# VRK2 = system: VRK2
# WEE1 = system: WEE1
# WEE2 = system: WEE2
# WNK1 = system: WNK1
# WNK2 = system: WNK2
# WNK3 = system: WNK3
# WNK4 = system: WNK4
# YANK1 = system: T3, YANK1
# T3 construct: gene STK32A
# YANK2 = system: T4, YANK2
# T4 construct: gene STK32B
# YANK3 = system: T5, YANK3
# T5 construct: gene STK32C
# YES = system: T6, YES
# T6 construct: gene YES1
# YSK1 = system: T7, YSK1
# T7 construct: gene STK25
# YSK4 = system: T8, YSK4
# T8 construct: gene MAP3K19
# 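Further: KINOMEscan kinase panel screen.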
SMILES,%Inh [1],%Inh (TYRO3),%Inh (ULK1),%Inh (ULK2),%Inh (ULK3),%Inh (VEGFR2),%Inh (VPS34),%Inh (VRK2),%Inh (WEE1),%Inh (WEE2),%Inh (WNK1),%Inh (WNK2),%Inh (WNK3),%Inh (WNK4),%Inh (YANK1),%Inh (YANK2),%Inh (YANK3),%Inh (YES),%Inh (YSK1),%Inh (YSK4)
CNC(=O)c1ccccc1Nc1nc(Nc2ccc(N3CCOCC3)cc2)ncc1Cl.Cl [GSK1576028],99.7%,85%,99.6%,81%,99.8%,90%,0%,21%,99.7%,100%,12%,5%,39%,0%,58%,30%,24%,98.7%,68%,99.9%
FC(F)(F)c1ccc(/C=C/c2cncnc2Nc2ccc3[nH]c(Cc4ccccc4)nc3c2)cc1 [GW709199],34%,0%,0%,0%,10%,0%,39%,3%,23%,35%,0%,0%,0%,0%,0%,0%,0%,0%,0%,73%
C[C@@H]1CC[C@@H](C(=O)Nc2ccccc2)CN1c1cc(-c2ccc3c(N)n[nH]c3c2)nc(N)n1 [GSK2286062],2%,0%,8%,0%,4%,0%,0%,1%,0%,0%,0%,0%,33%,0%,15%,0%,17%,0%,21%,29%
COc1cc(Nc2nccc(-c3c(-c4cccc(NC(=O)c5c(F)cccc5F)c4)nn4ccccc34)n2)cc(OC)c1OC [GSK323521],0%,0%,0%,0%,18%,0%,12%,0%,0%,6%,27%,59%,54%,19%,11%,0%,14%,8%,3%,93.6%
COc1cccc(NC(=O)NC2CCN(c3ccnc(Nc4cc(OC)c(OC)c(OC)c4)n3)C2)c1 (stereo not shown) [GSK1379763],38%,0%,3%,0%,88%,43%,20%,0%,20%,0%,8%,11%,26%,11%,1%,0%,4%,1%,6%,31%
O=C(Nc1cccc(-c2nn3ncccc3c2-c2ccnc(Nc3ccccc3)n2)c1)c1c(F)cccc1F [GSK198271],0%,100%,22%,0%,6%,80%,0%,0%,40%,0%,2%,60%,0%,0%,63%,38%,18%,99.5%,20%,18%
Cc1ccc(C)c(NC(=O)NC2CCN(c3ccnc(Nc4ccc(F)cc4)n3)C2)c1 (stereo not shown) [GSK1379720],48%,0%,0%,0%,10%,0%,0%,45%,4%,0%,5%,0%,43%,48%,0%,0%,28%,9%,0%,29%
Nc1ncc(-c2cccnc2)c2scc(-c3ccc4c(c3)CCN4C(=O)Cc3ccccc3)c12 [GSK683281],0%,15%,7%,0%,10%,30%,29%,0%,22%,17%,17%,28%,12%,0%,21%,10%,29%,28%,27%,46%
Cl.NC(=O)c1cccc(Nc2nccc(Nc3ccc(Oc4c(Cl)cccc4Cl)c(Cl)c3)n2)c1 [GW659009],0%,0%,35%,0%,4%,0%,0%,2%,0%,0%,3%,0%,12%,0%,4%,0%,5%,39%,0%,3%
Nc1n[nH]c2cnc(-c3ccccc3)cc12 [SB-642124],85%,9%,50%,22%,35%,0%,0%,35%,19%,0%,8%,2%,33%,38%,12%,0%,17%,24%,1%,95.9%
Cc1ccc(C(=O)Nc2ccc(Nc3ccnc4cc(-c5nccs5)ccc34)cc2O)cc1.Cl [GW494702],15%,19%,4%,0%,3%,2%,18%,28%,0%,0%,6%,41%,38%,39%,9%,0%,11%,33%,0%,30%
Fc1ccc(-c2ncn(C3CCNCC3)c2-c2ccnc(Oc3ccc(-c4ccccc4)cc3)n2)cc1 [SB-245391],84%,0%,54%,26%,46%,12%,30%,41%,0%,58%,42%,0%,32%,0%,90.8%,85%,86%,0%,18%,47%
Cl.c1ccc(-c2ccc3c(Nc4ccc5[nH]ncc5c4)ccnc3c2)nc1 [GW440137],32%,0%,12%,0%,11%,66%,0%,0%,0%,5%,11%,14%,19%,28%,3%,1%,7%,14%,9%,51%
Clc1ccc(-c2nn3ncccc3c2-c2ccnc(Nc3ccc4c(c3)OCCO4)n2)cc1 [GW829116],0%,0%,0%,0%,0%,29%,0%,16%,0%,0%,0%,0%,0%,0%,0%,21%,0%,45%,0%,0%
COc1ccc(Nc2nccc(N3CCC(NC(=O)Nc4cccc(OC)c4)C3)n2)cc1 (stereo not shown) [GSK1379742],5%,0%,0%,0%,17%,17%,16%,0%,52%,13%,0%,18%,19%,0%,10%,0%,0%,0%,0%,23%
O=C(O)C(F)(F)F.O=C(O)C(F)(F)F.O=c1[nH]ccc2nc(N[C@@H]3CCCNC3)nc(Nc3ccc(S(=O)(=O)N4CCOCC4)cc3)c12 [GSK2177277],93.2%,15%,100%,88%,99.9%,74%,91.5%,77%,66%,13%,0%,29%,13%,0%,96.6%,89%,74%,75%,94.2%,99.7%
C[C@@H](Oc1cc(-n2cnc3cc(-c4ccnc(NCCS(C)(=O)=O)c4)ccc32)sc1C(N)=O)c1ccccc1Cl [GSK907232],0%,4%,25%,0%,14%,28%,60%,0%,43%,25%,37%,80%,88%,37%,6%,0%,32%,47%,14%,96.7%
